The entries come from a sample that favours hits as a whole.
12-LOX inh – Primary qHTS assay for inhibitors of human arachidonate 12S-lipoxygenase (ALOX12): Round 2; actives 1.1% (n = 580,000); AID 1671190, 2021; purified 12hLO, xylenol orange hydroperoxide absorbance; Polyunsaturated fatty acid lipoxygenase ALOX12 (Homo sapiens), P18054; Potency, µM (highest dose often 108 µM), inactives show at the top dose activity change, negative = inhibition, hits mostly inhibitors; also: potency is read from the fitted curve at half-maximal effect
Target sequence (P18054 whole entry, looked up): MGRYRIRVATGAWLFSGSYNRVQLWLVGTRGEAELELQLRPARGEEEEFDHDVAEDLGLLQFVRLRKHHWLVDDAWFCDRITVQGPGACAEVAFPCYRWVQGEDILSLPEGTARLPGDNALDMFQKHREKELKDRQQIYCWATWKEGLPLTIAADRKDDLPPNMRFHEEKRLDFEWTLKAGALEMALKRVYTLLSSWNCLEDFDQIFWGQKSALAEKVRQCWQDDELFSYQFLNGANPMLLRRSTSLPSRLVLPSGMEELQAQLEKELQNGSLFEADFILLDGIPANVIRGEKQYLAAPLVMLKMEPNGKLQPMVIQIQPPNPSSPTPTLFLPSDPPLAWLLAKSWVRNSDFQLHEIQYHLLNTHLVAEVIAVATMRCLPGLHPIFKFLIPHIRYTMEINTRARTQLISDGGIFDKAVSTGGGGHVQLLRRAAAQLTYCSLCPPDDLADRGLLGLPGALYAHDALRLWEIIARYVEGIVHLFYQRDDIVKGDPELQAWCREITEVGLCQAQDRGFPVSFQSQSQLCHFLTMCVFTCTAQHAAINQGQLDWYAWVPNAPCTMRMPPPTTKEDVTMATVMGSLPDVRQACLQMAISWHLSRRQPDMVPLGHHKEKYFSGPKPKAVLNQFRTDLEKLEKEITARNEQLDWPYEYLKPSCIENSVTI
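Hydroperoxide product was detected by ferrous iron/xylenol orange as the 573 to 405 nm absorbance ratio. Arachidonic acid at 40 uM (final) was turned over for 30 min at room temperature by 150 nM human 12hLO, pH 7.0 Hepes buffer, after 15 min compound preincubation.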
TDP1 cell noCPT – qHTS for Inhibitors of human tyrosyl-DNA phosphodiesterase 1 (TDP1): qHTS in cells in absence of CPT; DT40 Tdp1-/- hTDP1 cells, no CPT, ATP luminescence, 48 h; Potency, µM (titrated, usually from 46.2 µM), inactives show at the highest dose activity change, negative = growth inhibition, actives largely listed as inhibitors; AID 686978, 2013; actives 15% (n = 420,000); also: potency is read from the fitted curve at half-maximal effect; nearly all actives have a fitted effect of over 55% in size
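Readout: luminescence from CellTiter-Glo after 30 min in the dark at RT. Cells: DT40 Tdp1-/- with stable hTDP1, 400/well. Exposure: compounds alone, ≥48 hr, 37 °C.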
HT1080NT lethal – qHTS for induction of synthetic lethality in tumor cells producing 2HG: qHTS for the HT-1080-NT fibrosarcoma cell line; HT-1080-NT fibrosarcoma viability, CellTiter-Glo ATP luminescence, 48 h; Potency, µM (series often up to 46.1 µM), for the others: top-dose activity, negative = less viability, most hits filed as cytotoxic; actives 1.6% (n = 360,000); AID 686970, 2013;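 also: NT is the 2HG producing partner of a matched IDH1 knockdown line; potency is read from the fitted curve at half-maximal effect; 0% = DMSO-treated cells and -100% = media-only wells without cells; nearly all actives have a fitted effect of over 55% in size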
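Compounds were tested in concentration-response format on HT-1080-NT cells for 48 hours at 37 degrees C. Cell viability came from CellTiter-Glo luminescence; curves were classified by r2, response magnitude and activity.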
IL1B secr inh – qHTS for Inhibitors of Inflammasome Signaling: IL-1-beta AlphaLISA Primary Screen. THP-1 LPS/ATP IL-1B secretion, AlphaLISA, 16 h; active compounds read low. activity change, % at 57.5 µM. actives 4.7% (n = 360,000); in the data active = activity change below about -50%; inconclusive = mostly about -30% to -49%
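Secreted IL-1B measured by AlphaLISA bead assay after 16 h compound exposure of THP-1 cells; compounds (final up to 57.5 uM) added 1 h before LPS (250 ng/mL) and ATP (1.25 mM) stimulation; lower signal means less secretion.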
HT1080 IDH1KD tx – qHTS for induction of synthetic lethality in tumor cells producing 2HG: qHTS for the HT-1080-IDH1KD cell line. HT-1080 IDH1 knockdown viability, ATP luminescence, 48 h. Potency, µM (titrated, usually from 46.1 µM), for the others: at the highest dose activity, negative = toxicity, most hits filed as cytotoxic. actives 2% (n = 360,000). AID 686971, 2013;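 also: potency is read from the fitted curve at half-maximal effect; 0% = DMSO wells and -100% = cell-free medium wells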
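Knockdown cells (IDH1KD HT-1080) received compounds 2 h after plating at 750 cells/well and were kept 48 h at 37 °C in 5% FBS RPMI. A CellTiter-Glo luminescence read gave % activity for curve fitting.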
TDP1 cell CPT – qHTS for Inhibitors of human tyrosyl-DNA phosphodiesterase 1 (TDP1): qHTS in cells in presence of CPT. Potency, µM (highest dose often 46.2 µM), for the others: top-dose activity change, negative = growth inhibition, hits mostly inhibitors. actives 12% (n = 420,000). chicken DT40 Tdp1-/-;hTDP1 cells + 20 nM CPT, ATP luminescence, 48 h; also: potency is read from the fitted curve at half-maximal effect; nearly all actives have a fitted effect of over 55% in size
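Chicken DT40 Tdp1-/- cells complemented with human TDP1, 400 cells/well, exposed to compounds plus 20 nM camptothecin for at least 48 h at 37 C; viability read as ATP content by CellTiter-Glo luminescence.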
The depositor's hits bear a star; [ ] = another dose, or the depositor's remark. Unless noted, calls follow the shape of the dose curve; as a rule, active = well fitted curve in the direction sought with a large enough effect; inconclusive = small, poorly fitted or top-dose-only effect, or another doubt; inactive = no such curve, though single readings can be large; an effect the other way counts as inactive or inconclusive. Unless noted, % is scaled to controls: 0 for no effect and ±100 for the full control effect.

Screening CCOc1ccc(NC(=O)c2cn(CC(C)C)c(=O)c3c2c2ccccc2n3C)cc1 returned 12-LOX inh 7%, TDP1 cell noCPT 8.2µM*, HT1080NT lethal 8%, IL1B secr inh 28, HT1080 IDH1KD tx -4% and TDP1 cell CPT inconclusive.
CC(C)C(c1nnnn1Cc1ccccc1)N(Cc1ccco1)Cc1cccs1 (configuration not stated) was read as 12-LOX inh 4%, TDP1 cell noCPT 21µM*, HT1080NT lethal -13%, IL1B secr inh -10, HT1080 IDH1KD tx -30% and TDP1 cell CPT inconclusive.
`C[C@@H]1CN(CC(=O)NCCc2ccc(F)cc2)CC[C@@]1(O)C1CC1` gave 12-LOX inh 3%.
Screening O=C(CSc1nnnn1C1CCCCC1)NCc1ccccc1CN1CCOCC1 returned 12-LOX inh 23%.
`COCCNCCCOc1ccc(C(C)(C)c2ccccc2)cc1` gave 12-LOX inh inconclusive, TDP1 cell noCPT inconclusive, HT1080NT lethal -1%, IL1B secr inh -23, HT1080 IDH1KD tx 4% and TDP1 cell CPT inconclusive.
Oc1cccc(C(Nc2nccs2)c2ccc3cccnc3c2O)c1 (configuration not stated) was read as 12-LOX inh inconclusive, TDP1 cell noCPT 4.6µM*, HT1080NT lethal 29µM*, IL1B secr inh -107*, HT1080 IDH1KD tx 18µM* and TDP1 cell CPT 3.7µM*.
For C[C@@H]1CN([C@@H](C)CO)C(=O)c2cc(C#Cc3cccc(F)c3)cnc2O[C@@H]1CN(C)CC1CCOCC1 the results were 12-LOX inh -61%, TDP1 cell noCPT inconclusive, HT1080NT lethal -18%, IL1B secr inh inconclusive, HT1080 IDH1KD tx -22% and TDP1 cell CPT 16µM*.
COc1cc2cc(C(c3nnnn3C3CCCC3)N3CCc4ccccc43)c(=O)[nH]c2cc1OC (configuration not stated) was read as 12-LOX inh -27%, TDP1 cell noCPT inconclusive, HT1080NT lethal -26%, IL1B secr inh 17, HT1080 IDH1KD tx -19% and TDP1 cell CPT inconclusive.
`COc1ccc(NC(=O)c2ccc3c(c2)N(C)C2CCCCCN2C3=O)cc1` (configuration not stated) gave 12-LOX inh 10%.
Screening Cc1cccc(NC(=S)N(CCN2CCOCC2)Cc2cc3cc4c(cc3[nH]c2=O)OCCO4)c1 returned 12-LOX inh -4%, TDP1 cell noCPT 16µM*, HT1080NT lethal -5%, IL1B secr inh -28, HT1080 IDH1KD tx -12% and TDP1 cell CPT inconclusive.
Cc1cc(C)n(-c2nc(NCC3CCCO3)c3c4c(sc3n2)COC(C)(C)C4)n1 (configuration not stated) was read as 12-LOX inh 0%, TDP1 cell noCPT 3.7µM*, HT1080NT lethal 0%, IL1B secr inh -51*, HT1080 IDH1KD tx -8% and TDP1 cell CPT 5.2µM*.
COc1ccc(S(=O)(=O)N(CC(=O)NCCSc2ccc(C)cc2)c2ccc(C)cc2)cc1 was read as 12-LOX inh inconclusive, TDP1 cell noCPT 23µM* and TDP1 cell CPT 18µM*.
OCCNc1nc2ccccc2nc1NCCO was read as 12-LOX inh 160%, TDP1 cell noCPT -6%, HT1080NT lethal 5%, IL1B secr inh 10, HT1080 IDH1KD tx 6% and TDP1 cell CPT -16%.
Screening CCCN1Cc2cccc(C(=O)N3CCN(c4cc(Cl)ccc4C)CC3)c2C1=O returned TDP1 cell noCPT 13µM*, HT1080NT lethal -7%, IL1B secr inh inconclusive, HT1080 IDH1KD tx -4% and TDP1 cell CPT inconclusive.

Assay outcomes deposited in PubChem BioAssay by National Center for Advancing Translational Sciences (NCATS).
